# Tested on: RARg homodimer (NR concentration 270 nM)
# Experiment: PBM binding z-score (relative to random genomic background probes); higher = stronger binding; sequences stand for … in GC…GCGATTGACAGCGTAGAATGAAGG
# Outline: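 Binding z-scores were set against random background probes. The data came from custom Agilent 4×180K protein-binding microarrays carrying double-stranded probes with 34-nt variable regions, incubated 1 h with ligand-free nuclear receptor dimers. Partner-specific antibodies detected binding, and scanned fluorescence was regression-normalized.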
row,Sequence,PBM binding z-score
1,CCGACAGGGGCAAAGGTTACCATACTCAGTACGA,2.17
2,CGTCAAAGTTCAAGATAACGTAACAGAAAGCAGC,6.09
3,CTCGAAAGGTCGGTTGAGGTGAGTGTACGGATAA,2.86
4,GCAGACAGGTGAAACGCAGGTAACGCAGGGTGGC,0.47
5,AGAATGAGGTTACCAAAGATCACGGAAACGCTTG,1.89
6,CGAACTAGGTCCTCCAGGACAGTGAATACATTGA,0.149
7,TCTTGTAGATCAAGCAGCTTAAGAAAGCCTGAGT,-0.59
8,TCTAGCAGGGCAGAGGGTCACTCAAGAGGTACGG,2.36
9,GCTTGTAGATCAAGGTTGAGAAAGACTAAGCTAA,-0.385
10,AGTCAAAGTTCCGGACGAGGTAACGTAAAGCACG,0.277
11,CCTTACGGGTCACTCCAGGGTATAGCATCGGAGT,4.17
12,ACTACTAGTTGAGACGAGGGCAACCGATAGGTTG,0.767
13,GCTGCTAGGTCAGGGTGGTCAGCTAACGGGTACG,3.73
14,GCTGTTAGTTGAAAGGGCAACCGAATGATTCTCG,1.43
15,TGAATGAGGTTAAACATCAGGGAACGTGGCGTCG,1.44
16,TCGAGTAGGTTAGTGGCATTCAGAATGGCGTCGA,-0.516
17,CCAACTGGGGCAAGGTTACCATAACGCACAGCCA,1.56
18,TAGCCTAGGTCATGCGGGCCAGGATAGTGTCGGC,4.7
19,GCTGCTAGGTCTACTGATGGTCAGCTAAAGCTCG,-0.555
20,ACAGACAGGAGAGTGAAGGTAACTCAGCTGGACG,0.235

row,Sequence,PBM binding z-score
1,GATACAGGGTCATGGCCAGAGTACGCGTATTGAT,5.09
2,GCTAGTTGGTCAGCAAAAGGTCACACACCGGTCG,5.62
3,ATCGAAAGGTCGAGGTGAGTAGAGAGAAAGGGAA,4.69
4,AGAGTGAGGTTAAGATCAGGGAAACAGAATACAT,1.68
5,ATCGAAAGGTCGAAGGTGAGTATGCCCACCCGAA,3.76
6,TCTGCTAGGTAAGTTGGTCAGCTAACGAGCTGCC,-0.71
7,CGAATGAGGGCATGAGTTGATAGCAAATGCCGAT,1.58
8,CCTAGCAGGCCAATCTGGGTCACTCTAGGCTTGA,1.14
9,TCTTGTAGATCTAGCAGGTTAAGAAAGCCTGAGT,-0.19
10,TCTGATAGGTCAGTTGGTCAGCTAACGAGCTGCC,4
11,ACTAGCAGGCCAAGTTTGGGGCACTCAAACAAAG,0.463
12,TCTATTAGTTGATTAGCGCAACCGAAACAGCGGA,-0.0626
13,TCATATAGGTAAAAGGTGAAAATCGGTGTGGTAA,0.775
14,CCTTACGGGTCACTGACAGGTTATAGGATTTGGA,4.77
15,TCATATCGGTAAAGGTGAAAGTCGAACGATATGA,1.16
16,CCTAGCAGGCCAGGGTCCCTCAAGCATTTCGCTT,-0.827
17,TCGGCTAGGTCAACGATGGTCAGCTAATCTGCTA,5.22
18,TTACCAACGTGAAAGGTCGTTGATGCACGCCTTG,0.872
19,ACAGAGAGGTGATGAAGGTAACTCAGGCTATCAT,0.832
20,ACTTACGGGTCAACGAGGTTATAGCGCGCGTATA,5.32

# Reference: the supplement of paper PMC6555819
